High-throughput results as filed in PubChem.
ATXN2 expr inh = Primary qHTS for Inhibitors of ATXN expression; 360,000 compounds, 0.72% hits; Potency, µM (highest dose often 57 µM), without a hit: at the highest dose activity change, negative = inhibition, actives largely listed as inhibitors; AID 1745845, 2022; HEK-293 ATXN2-luciferase reporter, luminescence, 24 h; note: potency is the fitted concentration of half-maximal effect; % is set by controls: 0 for no effect and ±100 for the full control effect; nearly all actives have a fitted effect of over 55% in size
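ATXN2-luciferase reporter cells (luciferase flanked by upstream and downstream ATXN2 gene portions) were treated 24 h at 37 °C with compounds at up to 57 uM. SteadyGlo luminescence gave expression; GF-AFC fluorescence gave viability.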
HepG2 tox = qHTS for Inhibitors of TGF-b: Cytotox Counterscreen; 410,000 compounds, 0.76% hits; Potency, µM (top dose mostly 46.1 µM), inactives show at the top dose activity change, negative = cytotoxicity, hits mostly cytotoxic; HepG2 CAGA-GFP viability, ATP luminescence, 18 h; note: potency is the fitted concentration of half-maximal effect
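HepG2 CAGA-GFP cells (1000/well, DMEM with 1% FBS) received compound, then TGF-beta at 500 pg/mL final, and were incubated 18 hours at 37 degrees C. Viability was read by CellTiter-Glo luminescence. Media-only wells were set as complete cell-killing and DMSO as no toxicity.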
Giardia kill = Small Molecules that selectively kill Giardia lamblia: qHTS. Giardia lamblia trophozoite viability. activity change, % at 7.66 µM, hits read low. 340,000 compounds, 0.15% hits. AID 540267, 2011; in the data active = activity change below about -80%; inconclusive = between about -30% and that limit;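 note: parasites exposed to compound for two days anaerobically before the ATP read; % is set by controls: 0 for no effect and ±100 for the full control effect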
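Anaerobic 48 hrs incubation at 37 deg C of 100 trophozoites/well with test compounds; ATPLite 1-Step luminescence, 15-30 min RT, reports cellular ATP as viability.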
uPA surface inh = qHTS for Inhibitors of Cell Surface uPA Generation. Potency, µM (top dose mostly 38.3 µM), for the others: at the top dose activity change, negative = inhibition, most hits filed as inhibitors. cell surface uPA generation assay, qHTS. AID 540303, 2011. 330,000 compounds, 0.31% hits; active = well fitted inhibition curve with a large enough effect; inconclusive = small, poorly fitted or top-dose-only effect; inactive = no such curve, though single readings can be large or run the other way; tested in mouse RAW 264.7 cells; note: potency is the fitted concentration of half-maximal effect; % is set by controls: 0 for no effect and ±100 for the full control effect; nearly all actives have a fitted effect of over 55% in size
TGFb SMAD3 inh = qHTS for Inhibitors of TGF-b; HepG2 CAGA-GFP TGF-b/SMAD3 reporter, GFP fluorescence, 18 h; TGF-beta stimulated, 500 pg/mL final; Potency, µM (series often up to 46.1 µM), for inactives: at the top dose activity, negative = inhibition, most hits filed as inhibitors; 410,000 compounds, 1.2% hits; AID 588855, 2011; note: potency is the fitted concentration of half-maximal effect; % is set by controls: 0 for no effect and ±100 for the full control effect; nearly all actives have a fitted effect of over 65% in size
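HEPG2 CAGA-GFP reporter cells (1000/well, DMEM with 1% FBS) received compounds, then recombinant TGF-beta at 500 pg/mL final for 18 hours at 37 degrees C. Per-cell GFP summed per well was normalised to unstimulated and stimulated DMSO controls before curve fitting.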
S2 tox = Viability Counterscreen for Primary qHTS for Inhibitors of ATXN expression; S2 cells (HEK-293 line with an ATXN2-luciferase reporter) viability, CellTiter-Fluor protease fluorescence, 24 h; Potency, µM (titrated, usually from 56.7 µM), usual class: cytotoxic; 400,000 compounds, 0.49% hits; note: potency is the fitted concentration of half-maximal effect; nearly all actives have a fitted effect of over 40% in size
Numbers without * were called inactive; i = inactive; ? = inconclusive; . = no result shown; ! = not active in a repeat; [ ] = another dose, or the depositor's remark. Sampled rows, rich in hits. Any-hit rate of the full collection: about 2.6%. Unless noted, calls come from the whole dose curve; as a rule, active = well fitted curve in the direction sought with a large enough effect; inconclusive = small, poorly fitted or top-dose-only effect, or another doubt; inactive = no such curve, though single readings can be large; an effect the other way counts as inactive or inconclusive.

SMILES | ATXN2 expr inh | HepG2 tox | Giardia kill | uPA surface inh | TGFb SMAD3 inh | S2 tox
O=C(C[n+]1ccccc1Br)c1ccc2c(c1)CCCC2 | . | 0.4% | . | . | 4.8% | .
c1ccc(-c2ccc3[nH]ccc3c2)cc1 | 46.1% | -44.3% | 2.5 | 6.9% | -11.5% | i
NC1=N[C@@]2(c3cc(NC(=O)c4ccc(F)cn4)ccc3F)COC[C@@H]2CS1 | 31.7% | . | . | . | . | .
COc1cc(/C=C(\C#N)C(=O)N2CCc3ccccc32)ccc1O | 13.3% | -0.3% | 14.3 | 0.3% | 22.0% | i
Cc1ccc2c(Br)cc(Br)c(O)c2n1 | 6.31µM* | . | . | . | . | ?
O=C(O)c1cc(Cl)c(Cl)cc1C(=O)N1CCOCC1 | -1.4% | 3.5% | 17.2 | 9.6% | -20.1% | i
CC(C)N(C(=O)[C@H]1C[C@H](CC(=O)NCc2ccco2)C(=O)N2CCc3c([nH]c4ccc(Cl)cc34)[C@]12C)C(C)C | -36.4% | -27.9% | -29.2 | ? | 11.2µM* | ?
COc1c(C)cc(Br)cc1C(=O)Nc1cccc(-c2nc3ncccc3o2)c1 | 22.4µM* | -13.4% | -7.7 | 17.2% | -8.2% | 31.6µM*
Cc1c(N/N=C(\C#N)C(=O)c2ccc(Cl)cc2)c(=O)n(-c2ccccc2)n1C | 7.94µM* | 3.3% | -18.1 | -5.5% | ? | ?
CCC(C)Sc1cccc(-c2nc3ccc(C)cn3c2NCc2ccccc2)c1 (stereo not drawn) | ? | 11.2µM* | 3.1 | ? | 10µM* | ?
CCc1ccc(CNC(=O)c2sc3ncccc3c2-n2c(C)ccc2C)cc1 | -33.9% | -43.4% | . | . | 11.2µM* | ?
Nc1ccc(-c2nc3ccc(C(=O)O)cc3s2)cc1 | 1.41µM* | -3.4% | ? | -5.1% | 13.3% | i
O=C(N/N=C/c1c[nH]c2ccccc12)c1cc(-c2ccc(-c3ccccc3)cc2)n[nH]1 | ? | -75.9% | -20.2 | . | ? | .
Cc1ccc(NC(=O)CN2CCCN(Cc3cc(C)ccc3C)S2(=O)=O)c(Cl)c1 | . | -24.4% | . | . | ? | .
C(=C\c1ccc2ccccc2n1)/c1cccnc1 | . | -81.6% | . | . | -10.3% | .
COc1cccc(-c2nc(SCc3cc(=O)c4cc(Cl)ccc4[nH]3)n[nH]2)c1 | -17.2% | 1.6% | . | . | -0.9% | ?
Cc1ccc(Cl)cc1-n1ncc2c(NCCCc3ccccc3)ncnc21 | ? | -39.5% | . | . | ? | 31.6µM*
CCCCCC(C)NC(=S)NC(=O)c1cc(S(=O)(=O)N2CCOCC2)ccc1C (stereo not drawn) | -5.0% | 16.4% | 12.3 | -2.3% | 11.2µM* | i
O=C(NC1CCCCC1)c1ccc([N+](=O)[O-])o1 | 8.6% | -17.8% | -95.2* | . | ? | i
CCCCNc1c(-c2ccc(SC(C)CC)c(OC)c2)nc2ccc(Cl)cn12 (stereo not drawn) | 4.5% | -5.3% | -11.5 | 2.0% | ? | i
Cc1cccc(N2CCN(C(=O)NC3CCCCC3)CC2C)c1 (stereo not drawn) | 22.4µM* | -9.7% | 5.1 | 6.6% | -0.7% | ?
c1ccc2c(CCNc3ncnc4nc[nH]c34)c[nH]c2c1 | -36.4% | 25.4% | 19.2 | 2.82µM* | -17.1% | ?
CCCCCn1c(NCc2ccc(OC)cc2)nc2ccccc21 | ? | -48.5% | . | . | 12.6µM* | ?
Nc1ccc2c(c1)C(=O)c1ccccc1-2 | 29.6% | 5.7% | 16.0 | -0.9% | -11.5% | i
Cc1ccc(CNC(=O)c2cccn2-c2nnc(N3CCCCC3)s2)cc1 | . | -38.8% | . | . | 7.94µM* | .
SMILES | ATXN2 expr inh | HepG2 tox | Giardia kill | uPA surface inh | TGFb SMAD3 inh | S2 tox
CCOC(=O)c1cnc2ccc(OCC)cc2c1N1CCN(c2ccccc2)CC1 | -16.9% | -25.5% | -23.6 | 7.9% | ? | i
CCn1nc(C)c(CN2Cc3ccccc3OC(c3ccccc3OC)C2)c1C (stereo not drawn) | . | . | . | . | . | i
COCCCNCCCOc1ccc(Cl)cc1C(C)(C)C | ? | 15.8µM* | -1.9 | 2.6% | ? | ?
CCCc1ccc(C2Sc3ccccc3NC3=C2C(=O)c2ccccc23)cc1 (stereo not drawn) | ? | -39.3% | . | . | ? | .
O[C@H]1C[C@H](c2ccc(Cl)cc2)N(CC2CCCCC2)C[C@@H]1n1cc(C2CC2)nn1 | ? | 15.8µM* | . | . | ? | 35.5µM*
COC(=O)c1c(OCc2cccnc2)cc(=O)n2c1CCN(C(=O)c1c3c(nn1C)CCCC3)CC2 | . | . | . | . | . | i
Clc1ccc(-c2cn3ccccc3n2)cc1 | 0.2% | -33.8% | 0.6 | 8.91µM* | ? | i
CCCN1CCN(CCCNC(=O)c2cc3c(s2)-c2c(C)cccc2OC3)CC1 | ? | 11.2µM*! | 12.6 | ? | ? | ?
CCOc1cc(OCC)c(C(=O)CCC(=O)O)cc1OCC | 4.4% | . | . | . | . | i
Cc1ccc(CC(=O)Nc2ncc([N+](=O)[O-])s2)cc1 | . | -13.1% | -91.5* | 2.6% | -16.3% | ?
COc1cc2oc3cc(C#Cc4ccc(N)cc4)ccc3c(=O)c2cc1OC | ? | -28.2% | 48.2 | 3.98µM* | ? | .
CC(=O)NC1CCCC1C#N (stereo not drawn) | . | 0.9% | . | . | -4.7% | .
Cc1ccc(-c2cc(=O)c3cc(C)ccc3[nH]2)cc1 | -28.6% | -25.4% | ? | 1.12µM* | -9.4% | i
COc1cccc2sc(N(CCN(C)C)C(=O)/C=C/c3cccs3)nc12 | . | -111.7% | 24.0 | ? | ? | ?
O=C1CCc2cc(-c3csc(-c4ccc(O)cc4)n3)ccc2N1 | . | -43.3% | . | . | -18.4% | .
COCCCNC(=O)Cc1c(C)c2c(cc(C)c3c(C(C)(C)C)coc32)oc1=O | -23.9% | -45.6% | 6.4 | 0.282µM* | ? | i
O=C1NC(=S)N/C1=C/c1cccn1-c1ccc([N+](=O)[O-])cc1 | -8.9% | -42.9% | 3.8 | -8.7% | 7.08µM* | i
CN(C)Cc1c(C(=O)NCCOc2ccc(C(=O)NO)cc2)oc2ccccc12 | 119.5% | . | . | . | . | .
CC(C)C[C@H]1CN([C@@H](Cc2ccc(O)cc2)CN2CCCC2CN2C(=S)NC[C@@H]2Cc2ccccc2)C(=S)N1CC1CCCCC1 (stereo partly drawn) | 0.0% | . | . | . | . | ?
COc1ccc(CNc2ccncc2)c(OC)c1OC | 16.6%[2.22 µM] | -3.2% | 4.1 | 0.4% | 1.7% | i
